# Experimental data reported in PubChem BioAssay (NCI).
# About 83,000 compounds went through this panel and 20% of them were active in at least one assay; those are over-represented in the sample as a whole.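 48-hour exposure, single concentration, 96-well plates; percent growth endpoint where 0 means no net growth. Active: below 10.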 Values without a mark were called inactive. The source made the active and inactive calls.
# Test system: NCI-H460 lung
# Test: NCI-60 one-dose screen, 48 h (100 = growth as untreated, 0 = no growth, -100 = all killed)
# Conditions: 10 µM unless noted
# Method: Growth inhibition of the NCI-H460 human Non-Small Cell Lung tumor cell line is measured as a screen for anti-cancer activity. Cells are grown in 96 well plates and exposed to the test compound for 48 hours. Compounds are tested at a single concentration, which is 10^-5 M for most compounds. The reported endpoint is percent growth (GI% or GIPRCNT), where numbers from 0 - 100% represent growth inhibition, and numbers from -100% - 0 represent cell death. For example, a value of 40 represents 60% growth inhibition. A value of 0 means no net growth occurred over the course of the experiment. A value of -40 indicates 40% of cells at the beginning of the experiment died by the end of the experiment. A value of -100 means all cells are dead at the end of the experiment.
# NCI-60 Human Tumor Cell Lines Screen was performed using the standard one-dose NCI protocol, which is described in more detail at https://dtp.cancer.gov/discovery_development/nci-60/default.htm.
# Compounds with GIPRCNT values below 10 were considered active. Activity score was based on GIPRCNT using the following formula: […]
# Score is 0 for GIPRCNT values of 100 or above, 50 for GIPRCNT values of 0, and 100 for GIPRCNT values of -100.
row,Structure (SMILES),growth
1,COc1ccccc1N1CCN(C(=O)c2ccc3nc(NC(=O)c4ccc(NCCc5ccccc5)c([N+](=O)[O-])c4)sc3c2)CC1,86.5%
2,COc1ccc(-c2nc(N/N=C/c3c[nH]c4ccccc34)nc(N3CCOCC3)c2C#N)cc1,82.8%
3,CNC(=O)NCC1OC(n2cnc3c(NC(=O)Nc4ccccc4)ncnc32)C(O[Si](C)(C)C(C)(C)C)C1O[Si](C)(C)C(C)(C)C (stereo not given),-6.74% (active)
4,Brc1ccc(C2CC(c3cccc(Nc4ccncc4)c3)=NN2c2ccccc2)cc1 (stereo not given),0.717% (active)
5,COc1cc2ncnc(Nc3ccc(C(=O)/C=C/c4ccc(C(F)(F)F)cc4F)cc3)c2cc1OC,108%
6,CC(=O)O[C@H]1CC[C@@]2(C)[C@@H](CC[C@@H]3[C@@H]2CC[C@@]2(C)[C@H]3CC[C@]2(O)C(C)=O)C1,105%
7,CCOC(=O)c1c(SC)nn(-c2cc(=O)[nH]c3ccc(Br)cc23)c1N,87.8%
8,CCCCCCOc1ccc(/C=N/Nc2cc(C)nc3ccc(Br)cc23)cc1,-72% (active)
9,COc1cc(NCCN(CC(C)C)C2CCCC2)c2ncccc2c1,95.7%
10,CCCNC(=O)Oc1ccc(/C(=C(\C)c2ccccc2)c2ccc(OCCN3CCCCC3)cc2)cc1,66.7%
11,CC(=O)c1cc2c(N)c(C(=O)Nc3cncc4ccccc34)sc2nc1C,110%
12,Cc1ccc2[nH]c(=O)cc(-n3nncc3COc3ccc(C=O)cc3)c2c1,106%
13,CC(=O)N1N=C(c2cccc(Nc3ccncc3)c2)CC1c1ccc2c(c1)OCO2 (stereo not given),101%
14,O=C(Nc1cccc(Cl)c1)Oc1c(Br)c(Br)c(Br)c(Br)c1Br,99.7%
15,O=C(Nc1sc2c(c1C(=O)O)CCCC2)c1cccc(C(F)(F)F)c1,78.5%
16,COc1ccc2c(c1)OC13Oc4cc(OC)ccc4C=C1CCCC3=C2,14.3%
17,[2H]C1([2H])NC([2H])([2H])C([2H])([2H])N(c2ccc(Nc3ncc4cc(C(=O)N(C)C)n(C5CCCC5)c4n3)nc2)C1([2H])[2H],62.7%
18,CCOC(=O)Oc1c(OC)cc(C(=O)O[C@@H]2C[C@@H]3CN4CCc5c([nH]c6cc(OC)ccc56)[C@H]4C[C@@H]3[C@H](C(=O)OC)[C@H]2OC)cc1OC,40.9%
19,CCC(=O)c1ccc(O)c(OC)c1,104%
20,CC[C@H](C)[C@@H]1NC(=O)[C@H](Cc2ccc(O)cc2)N(C)C(=O)[C@H](Cc2ccccc2)NC(=O)CN(C)C(=O)[C@@H]2CCCN2C(=O)[C@@H](Cc2ccccc2)N(C)C(=O)[C@H](CC(C)C)NC1=O,-26.5% (active)

row,Structure (SMILES),growth
1,Fc1cc(C2=NNC(c3ccc[nH]3)C2)ccc1-n1ccc(C(F)(F)F)n1 (stereo not given),64.8%
2,COc1ccc(-c2c[nH]c(C(=O)O)c2-c2cc(OC)c3c(c2OC)OCO3)cc1,102%
3,CCCCCN1C=C/C(=C\C(=O)N(C)c2cccc3ccccc23)c2ccccc21,105%
4,CN1CCN(c2c(F)cc(NC3=C(Cl)C(=O)c4ncccc4C3=O)cc2F)CC1,107%
5,COc1cc(C(=O)/C=C/c2c(C)n([O-])c3ccc(Cl)cc3[n+]2=O)cc(OC)c1OC,83%
6,CCCCCCCCCCN=C(N)N=C(N)N,40.6%
7,CCOC(=O)C1=C(C)NC(C)=C(C(=O)OCC)C1c1cc(Br)c(O)c(OC)c1,18.7%
8,C#Cc1cccc(NC(=O)Nc2cccc(N=C=S)c2)c1,112% [8.25 µM]
9,O=C1NC(=O)C(=Cc2cn(Cc3ccccn3)c3ccccc23)C(=O)N1,11.9%
10,C=C(C)[C@H]1CC/C(C)=C/CC[C@]2(C)O[C@H]2CC/C(COC(=O)[C@@H](OC(C)=O)[C@H](NC(=O)c2ccccc2)c2ccccc2)=C\[C@@H]1O,89%
11,CN1CCN(c2cnc(C(=O)Nc3cc(F)cc4cccnc34)cn2)CC1,103%
12,COc1ccc2c(c1)OC1=C(C(=O)OC1)C2c1cc(OC)c(OC)c(OC)c1 (stereo not given),5.28% (active)
13,Cc1ccccc1C(c1ccccc1)c1ccccc1C,101%
14,N#C/C(=C\c1ccc(Br)cc1)n1nnc2cccc(F)c21,-47% (active)
15,NC(=S)N/N=C/c1ccc(OC(=O)COc2cc(Cl)c(Cl)cc2Cl)cn1,79.9%
16,Cc1cc2nc(-c3ccccc3)c(-c3ccccc3)nc2cc1C,102%
17,COC(=O)Nc1nc2ccc(C(=O)c3cccc(I)c3)cc2[nH]1,4.52% (active)
18,O=C1/C(=C\c2cn(Cc3ccccc3)c3ccc(Br)cc23)c2ccccc2N1c1c(Cl)cccc1Cl,107%
19,CC(=O)CCSc1ccc(OC(C)=O)cc1,106%
20,COc1ccc(Cn2nc(-c3cc(OC)c(OC)c(OC)c3)c3c2CCc2cnoc2-3)cc1OC,55.1%
